Inconclusive results are not listed. Entries that show only a call come without a potency. The source made the active and inactive calls. Calls come from the whole dose curve; as a rule, active = well fitted cell-killing curve with a large enough effect in the repeat runs; inconclusive = weak or mixed curves, or effect the other way; inactive = no such curve, though single readings can be large or run the other way.
Potency is the fitted concentration of half-maximal effect.

The nature of this experiment: qHTS assay to identify small molecule antagonists of the retinoid-related orphan receptor gamma (ROR-gamma) signaling pathway - cell viability counter screen (AID 1159520). Note: nearly all actives have a fitted effect of over 50% in size. The following applies: Tet-on RORgamma CHO cells viability, ATP luminescence, 16 h; series mostly up to 92.4 µM. The gist of the method:
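Tet-on ROR gamma CHO cells (1,000/well) were plated 4 hr, given compounds in DMSO for 2 hr at 37 C, then induced with 1 uM final doxycycline for 16 hr. Viability was read as ATP by CellTiter-Glo luminescence after 30 min.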
In the case of `CC(=O)/C=C/c1ccc2c(c1)OCO2`, the Potency entry is “inactive”. In the case of `CC(C)Oc1cccc(NC(=O)c2ccccc2C(F)(F)F)c1`, the Potency result was “inactive”.

As for `ClC1=C(Cl)[C@]2(Cl)[C@@H]3[C@@H]4C[C@@H]([C@H]5O[C@@H]45)[C@@H]3[C@@]1(Cl)C2(Cl)Cl`, the Potency was 61.1 µM (active). For the compound `SCc1ccco1`, the Potency result is “inactive”. As to `CC(C)(c1ccc(O)c(-c2ccccc2)c1)c1ccc(O)c(-c2ccccc2)c1`, the Potency is 43.3 µM (active). As for `Cc1cc(Cl)ccc1O[C@H](C)C(=O)O`, the Potency entry is “inactive”.

For the compound `CC(=[OH+])/C=C(/C)[O-].CC(=[OH+])/C=C(\C)[O-].CC(=[OH+])/C=C(\C)[O-].[Al]`, the Potency entry was “inactive”. Under `CCC(C)c1cc(C(C)(C)C)cc(-n2nc3ccccc3n2)c1O` (stereo not drawn) stands “inactive”. With `ClC1=C(Cl)C2(Cl)C3C(Cl)C=CC3C1(Cl)C2(Cl)Cl` (stereo not drawn) the figure was 68.9 µM (active); with `C[CH2][Hg][N]1C(=O)C2C(C1=O)C1(Cl)C(Cl)=C(Cl)C2(Cl)C1(Cl)Cl` (stereo not drawn), 3.66 µM (active); with `CC(=O)OC1(c2ccccc2)CCN(CCc2ccccc2)CC1`, “inactive”. Regarding `[Cl][Sn]([c]1ccccc1)([c]1ccccc1)[c]1ccccc1`, the Potency was 0.411 µM (active).

For `CC(C)(C)C(O)C(Oc1ccc(-c2ccccc2)cc1)n1cncn1` (stereo not drawn), the Potency result was “inactive”. With `[Cd+2].[Cl-].[Cl-]` the figure was 27.5 µM (active); with `C=COCCCl`, “inactive”. For `O=C1C=CC(=O)c2ccccc21`, the Potency is 3.44 µM (active). On to `CC1(C)CN=C(NN=C(/C=C/c2ccc(C(F)(F)F)cc2)/C=C/c2ccc(C(F)(F)F)cc2)NC1`, for which the Potency is 24.3 µM (active). As to `CN(C)[C@@H]1C(=O)C(C(N)=O)=C(O)[C@@]2(O)C(=O)C3=C(O)c4c(O)ccc(Cl)c4[C@@](C)(O)[C@H]3C[C@@H]12`, the Potency entry was “inactive”.

Values taken from PubChem BioAssay (Tox21).
